In the library only some 4.1% were active in any assay of this set; here they are far more common.
Mdm2-MdmX inh: human Mdm2/MdmX binding inhibition. O15151+Q00987. SaOS-2 split-luciferase Mdm2/MdmX complementation, luminescence. inhibition, % at 8 µM. 3% of 330,000 active;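 active = inhibition of at least 50% at 8 µM in the primary screen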
Beta cell apopt: beta cell apoptosis inhibition; INS-1E cytokine-induced death, ATP luminescence, 48 h; percent of positive-control rescue, neutral wells zero; protection from apoptosis, % (test concentration not listed); 0.8% of 300,000 active; AID 435005;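 active = Every replicate reaches about 75%, or at least half do and their mean reaches it too, limit read from the data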;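 note: 0% = cytokine-treated negative control wells and 100% = positive control rescue; higher means more ATP so stronger rescue from cytokine killing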
Bfl-1 A1 inh: inhibitors of the anti-apoptotic protein A1, read as caspase activation | AID 2462 | 0.066% of 330,000 active | MEF A1-2A-BIM cells, Caspase-Glo 3/7 luminescence, 3 h; percent of clofoctol response, vehicle zero | caspase activation, % (no concentration beside the values);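 active = over half of replicate activation scores above 10%, or exactly half above 10 with the replicate mean above 10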
aSyn 5UTR inh: MLPCN primary screen, SNCA 5' untranslated region | alpha-synuclein 5'UTR reporter, inhibitor activity | inhibition, % (tested at 7.5 µM) | 0.82% of 300,000 active | AID 1813; in the data active = inhibition above about 60%;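 note: H4 neuroglioblastoma cells stably carrying SNCA 5'UTR luciferase fusion; 0% = DMSO wells and 100% = positive control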
CSC inhib: cancer stem cell inhibition; 1.1% of 300,000 active; inhibition, % at 7.5 µM; cancer stem cell-like cells viability, luminescence; in the data active = inhibition above about 75%; tested in HMLE shEcad cells
Mdm2 MdmX conf: human Mdm2/MdmX binding inhibition, confirmed. shares compounds with Mdm2-MdmX inh. luminescent assay. inhibition, % at 8 µM. 55% of 10,000 active; in the data active = inhibition above about 40%
FLuc counter: full-length luciferase inhibition in Mdm2/MdmX counter-screen. AID 504607. inhibition, % at 8 µM. 77% of 6,200 active. SaOS-2 full-length luciferase counterscreen, luminescence. shares compounds with Mdm2-MdmX inh;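 active = mean inhibition at 8 µM reaching about 37%, which flags the compound as non-specific, limit read from the data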;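 note: p53-null SaOS-2 cells with luciferase driven by a doxycycline-inducible promoter; compound on cells about two nights before reading with doxycycline added after day one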
An asterisk follows results filed as active.

What do the screens show for `Nc1c(-c2ccccc2)c(CSc2nc3ccccc3[nH]2)nn1-c1cccc(Cl)c1`?
Mdm2-MdmX inh: 61*; Beta cell apopt: 23; Bfl-1 A1 inh: -1; aSyn 5UTR inh: -2; CSC inhib: 17; Mdm2 MdmX conf: 5

Results for CCN1C(=O)[C@H]2[C@@H](c3ccc(-c4ccc(F)cc4)c(OC)c3)N[C@@](Cc3ccccc3)(C(=O)OC)[C@H]2C1=O ?
Mdm2-MdmX inh: 58*; Beta cell apopt: 8; Bfl-1 A1 inh: 1; Mdm2 MdmX conf: 19

How did Cc1ccc(Sc2nc(-c3ccccc3)nnc2C(F)(F)F)cc1 do in these assays?
Mdm2-MdmX inh: 54*; Beta cell apopt: -8; aSyn 5UTR inh: 11; Mdm2 MdmX conf: 4

Results for CC1(C)CC2CC(C)(CN2C(=O)COC(=O)c2ccccc2C(F)(F)F)C1 (stereo not given) ?
Mdm2-MdmX inh: 12; Beta cell apopt: 4; Bfl-1 A1 inh: 2; CSC inhib: 55

What do the screens show for `COc1ccccc1C(=O)Nc1nc(-c2ccc(S(=O)(=O)N3CCOCC3)cc2)cs1`?
Mdm2-MdmX inh: 77*; Beta cell apopt: 85*; Bfl-1 A1 inh: -1; aSyn 5UTR inh: -12; CSC inhib: 41; Mdm2 MdmX conf: 83*; FLuc counter: 30

What do the screens show for `C/C(=N\NC(=O)c1cc(-c2cccs2)nc2ccccc12)c1ccccn1`?
Mdm2-MdmX inh: 80*; Beta cell apopt: 102*; Bfl-1 A1 inh: -1; aSyn 5UTR inh: 79*; CSC inhib: 136*; Mdm2 MdmX conf: 75*; FLuc counter: 28

What do the screens show for `Cc1cccc(-n2ncc3c(N(C)C4CCCCC4)ncnc32)c1`?
Mdm2-MdmX inh: 90*; Bfl-1 A1 inh: -6; aSyn 5UTR inh: 66*; CSC inhib: 55; Mdm2 MdmX conf: 87*; FLuc counter: 84*

How did CCCCN(CC)CCCNC(=O)c1cc2c(=O)n(CC)c3ccccc3c2s1 do in these assays?
Mdm2-MdmX inh: 79*; Beta cell apopt: 4; Bfl-1 A1 inh: 1; aSyn 5UTR inh: -321; CSC inhib: 9; Mdm2 MdmX conf: 60*; FLuc counter: 55*

What do the screens show for `Cc1cc(C(=O)CN2C(=O)c3ccccc3S2(=O)=O)c(C)n1CC1CCCO1` (stereo not given)?
Mdm2-MdmX inh: 54*; Beta cell apopt: -1; Bfl-1 A1 inh: 0; aSyn 5UTR inh: 111*; CSC inhib: -7; Mdm2 MdmX conf: 37; FLuc counter: 9

Results for CCOC(=O)Nc1ccc(C(=O)/C=C/c2ccccc2)cc1 ?
Mdm2-MdmX inh: 31; Beta cell apopt: 16; Bfl-1 A1 inh: 1; aSyn 5UTR inh: -69; CSC inhib: 22

Results for CCN(C[C@H]1N[C@@](CC)(C(=O)OC)[C@H]2C(=O)N(Cc3ccccc3)C(=O)[C@@H]12)S(=O)(=O)c1ccc(OC(F)(F)F)cc1 ?
Mdm2-MdmX inh: 45

How did COc1ccc(S(=O)(=O)n2nc(-c3ccc(Cl)cc3)cc2N)cc1 do in these assays?
Mdm2-MdmX inh: 51*; Beta cell apopt: -20; Bfl-1 A1 inh: 1; aSyn 5UTR inh: -26; CSC inhib: 57; Mdm2 MdmX conf: 52*; FLuc counter: 59*

What do the screens show for `COC(=O)N(C)c1nc2ccccc2s1`?
Mdm2-MdmX inh: -15; Beta cell apopt: 2; Bfl-1 A1 inh: -5; aSyn 5UTR inh: -77; CSC inhib: 7

How did CC(=O)NC(c1ccc(C(C)C)cc1)c1c(O)ccc2ccccc12 (stereo not given) do in these assays?
Mdm2-MdmX inh: -5; Beta cell apopt: -4; Bfl-1 A1 inh: 0; aSyn 5UTR inh: 17; CSC inhib: 2

Results for C[C@H](CO)N1C[C@H](C)[C@@H](CN(C)C(=O)Nc2ccc(C(F)(F)F)cc2)Oc2c(NC(=O)Nc3ccc4c(c3)OCO4)cccc2C1=O ?
Mdm2-MdmX inh: 19; Beta cell apopt: -3; Bfl-1 A1 inh: 0; CSC inhib: 3

What do the screens show for `O=C(O)COc1ccccc1C(Nc1cccnc1)c1cc(Cl)c2cccnc2c1O` (stereo not given)?
Mdm2-MdmX inh: -15; aSyn 5UTR inh: 6

What do the screens show for `O=C(OCC(=O)N1CCCC1=O)c1nc(Cl)c(Cl)c(Cl)c1Cl`?
Mdm2-MdmX inh: 77*; Beta cell apopt: -5; Bfl-1 A1 inh: 1; aSyn 5UTR inh: -131; CSC inhib: 12; Mdm2 MdmX conf: 26

What do the screens show for `COc1cc(C2C(C(=O)c3cc4ccccc4o3)=C(O)C(=O)N2CCN2CCOCC2)ccc1OCCC(C)C` (stereo not given)?
Mdm2-MdmX inh: 18; aSyn 5UTR inh: 12

Results for COc1ccc(-n2c(SCC(=O)Nc3ccccc3)nnc2-c2ccc(NS(=O)(=O)c3ccc(C)cc3)cc2)cc1 ?
Mdm2-MdmX inh: 91*; Beta cell apopt: 13; Bfl-1 A1 inh: -1; aSyn 5UTR inh: 41; CSC inhib: -6; Mdm2 MdmX conf: 28

How did COc1ccc(-c2csc(NC(CO)c3nc4ccccc4n3Cc3ccc(C)cc3)n2)cc1 (stereo not given) do in these assays?
Mdm2-MdmX inh: 2; Beta cell apopt: -3; Bfl-1 A1 inh: 0; aSyn 5UTR inh: 19; CSC inhib: 17

What do the screens show for `CCOC(=O)c1sc(NC(=O)c2ccc(Cl)s2)cc1C`?
Mdm2-MdmX inh: -35; Bfl-1 A1 inh: -6; aSyn 5UTR inh: -196; CSC inhib: 5

Results for CCOC(=O)C1=C(NC(=S)NC(=O)c2ccccc2)c2ccccc2CC1C(C)C (stereo not given) ?
Mdm2-MdmX inh: 96*; Beta cell apopt: 3; Bfl-1 A1 inh: 0; aSyn 5UTR inh: 6; CSC inhib: -3; Mdm2 MdmX conf: 11

What do the screens show for `CC1CCC2(CC1)NC(=O)N(CC(=O)N1CCN(S(=O)(=O)c3ccc4c(c3)CCC4)CC1)C2=O` (stereo not given)?
Mdm2-MdmX inh: -6; Beta cell apopt: -4; Bfl-1 A1 inh: 0

Results for CCN(CC)CCCN(Cc1cc2ccc(C)c(C)c2[nH]c1=O)C(=O)NC1CCCCC1 ?
Mdm2-MdmX inh: 61*; Beta cell apopt: -14; Bfl-1 A1 inh: -1; aSyn 5UTR inh: -18; CSC inhib: 4; Mdm2 MdmX conf: 50*; FLuc counter: 74*

What do the screens show for `COc1ccc(CN(CC(=O)NCc2ccccc2)C(=O)CCC(=O)Nc2ccccn2)cc1`?
Mdm2-MdmX inh: 13; Beta cell apopt: -7; Bfl-1 A1 inh: 1; aSyn 5UTR inh: 4; CSC inhib: -4

What do the screens show for `O=[N+]([O-])c1ccc(Oc2ccc(S(=O)(=O)N3CCOCC3)cn2)cc1`?
Mdm2-MdmX inh: 9; Bfl-1 A1 inh: 2; aSyn 5UTR inh: -5; CSC inhib: -1
